In PubChem BioAssay AID1117300 (National Center for Advancing Translational Sciences (NCATS), 2015) one finds outcome and AC50 data, which are given here for 20 compounds.

Calls of active or inactive are those of the source. Calls follow the shape of the full dose curve.

The conditions of the experiment: Ebola virus entry assay, ratio channel readout.
Consider `C[C@]12CC[C@@H]3c4ccc(O)cc4C[C@@H](CCCCCCCCCS(=O)CCCC(F)(F)C(F)(F)F)[C@H]3[C@@H]1CC[C@@H]2O` (stereo not given in full), for which the outcome was inactive.
Turning to `Cc1nnc(C(C)C)n1C1C[C@H]2CC[C@@H](C1)N2CC[C@H](NC(=O)C1CCC(F)(F)CC1)c1ccccc1` (stereo not given in full), the result was inactive.
On to `CO[C@H]1C[C@@H]2CC[C@@H](C)[C@@](O)(O2)C(=O)C(=O)N2CCCC[C@@H]2C(=O)O[C@H]([C@H](C)C[C@@H]2CC[C@H](OCCO)[C@H](OC)C2)CC(=O)[C@H](C)C=C(C)[C@@H](O)[C@@H](OC)C(=O)[C@H](C)C[C@H](C)C=CC=CC=C1C`, for which the outcome was inactive.
With `COC(=O)Nc1nc2ccc(C(=O)c3cccs3)cc2[nH]1`, the concentration at half-maximal activity (AC50) – broadly, the concentration at which the activity in the assay is half-maximal – is 544 nM (active).
Turning to `CO[C@H]1C[C@@H]2CC[C@@H](C)[C@@](O)(O2)C(=O)C(=O)N2CCCC[C@@H]2C(=O)O[C@H]([C@@H](C)C[C@@H]2CC[C@H](O)[C@H](OC)C2)CC(=O)[C@H](C)C=C(C)[C@@H](O)[C@@H](OC)C(=O)[C@H](C)C[C@H](C)C=CC=CC=C1C`, the result was inactive.
As to `C[C@@H]1O[C@@H](O[C@H]2CC[C@@]3(C)[C@H](CC[C@@H]4[C@H]3C[C@@H](O)[C@]3(C)[C@@H](C5=CC(=O)OC5)CC[C@]43O)C2)C[C@H](O)[C@@H]1O[C@H]1C[C@H](O)[C@H](O[C@H]2C[C@H](O)[C@@H](O)[C@@H](C)O2)[C@H](C)O1` (stereo in doubt), the result was inactive.
With `CN1CCN(CCCN2c3ccccc3Sc3ccc(C(F)(F)F)cc32)CC1`, the half-maximal activity concentration (AC50) is 7690 nM (active).
Same read-out and setting: the result for `CC[C@]1(O)C[C@@H]2CN(CCc3c([nH]c4ccccc34)[C@@](C(=O)OC)(c3cc4c(cc3OC)N(C)[C@H]3[C@@](O)(C(=O)OC)[C@H](OC(C)=O)[C@]5(CC)C=CCN6CC[C@]43[C@@H]65)C2)C1` reads 122 nM (active); that for `CN(C)CCOc1ccc(/C(=C(/CCCl)c2ccccc2)c2ccccc2)cc1`, 1090 nM (active).
As for `COC1=CC(=O)C[C@@H](C)[C@]12Oc1c(Cl)c(OC)cc(OC)c1C2=O`, the result was inactive.
For the compound `CC[C@]1(O)C[C@H]2CN(CCc3c([nH]c4ccccc34)[C@@](C(=O)OC)(c3cc4c(cc3OC)N(C=O)[C@H]3[C@@](O)(C(=O)OC)[C@H](OC(C)=O)[C@]5(CC)C=CCN6CC[C@]43[C@@H]65)C2)C1`, the concentration at half-maximal activity (AC50) is 153 nM (active).
In the case of `CCCSc1ccc2nc(NC(=O)OC)[nH]c2c1`, the result was inactive.
Regarding `CCN(CC)CCNC(=O)c1c(C)[nH]c(/C=C2\C(=O)Nc3ccc(F)cc32)c1C`, the AC50 is 2170 nM (active).
Turning to `CC[C@H]1OC(=O)[C@H](C)[C@@H](O[C@H]2C[C@@](C)(OC)[C@@H](O)[C@H](C)O2)[C@H](C)[C@@H](O[C@@H]2O[C@H](C)C[C@H](N(C)C)[C@@H]2O)[C@](C)(O)C[C@@H](C)CN(C)[C@H](C)[C@@H](O)[C@]1(C)O`, the AC50 was 6110 nM (active).
Turning to `CCC1=C[C@@H]2CN(C1)Cc1c([nH]c3ccccc13)[C@@](C(=O)OC)(c1cc3c(cc1OC)N(C)[C@H]1[C@@](O)(C(=O)OC)[C@H](OC(C)=O)[C@]4(CC)C=CCN5CC[C@]31[C@@H]54)C2`, the concentration at half-maximal activity (AC50) is 86.3 nM (active).
Regarding `COc1cccc2c1C(=O)c1c(O)c3c(c(O)c1C2=O)C[C@@](O)(C(C)=O)C[C@H]3O[C@H]1C[C@H](N)[C@H](O)[C@H](C)O1`, the AC50 is 2730 nM (active).
For the compound `COC(=O)Nc1nc2ccc(C(=O)c3ccccc3)cc2[nH]1`, the result was inactive.
The same measure, in the same setting: the result for `CC[C@H]1OC(=O)[C@H](C)[C@@H](O[C@H]2C[C@@](C)(OC)[C@@H](O)[C@H](C)O2)C(C)[C@@H](O[C@@H]2O[C@H](C)C[C@H](N(C)C)[C@@H]2O)[C@](C)(OC)C[C@@H](C)C(=O)[C@H](C)[C@@H](O)[C@]1(C)O` (stereo not given in full) reads “inactive”; that for `CCCNCC(O)COc1ccccc1C(=O)CCc1ccccc1` (stereo not given), “inactive”.
Consider `CCCCc1oc2ccc(NS(C)(=O)=O)cc2c1C(=O)c1ccc(OCCCN(CCCC)CCCC)cc1`, for which the AC50 was 3850 nM (active).
